# Measurements published in ChEMBL document CHEMBL2218924, “A broad activity screen in support of a chemogenomic map for kinase signalling research and drug discovery” (Biochem J, 2013).
# What was measured:
# [1] = target: Tyrosine-protein kinase SYK (Homo sapiens) (UniProt P43405); conditions: at 10 µM
# [2] = target: T1, Mitogen-activated protein kinase kinase kinase 7 (Homo sapiens) (UniProt O43318); conditions: at 1 µM
# T1 sequence (whole entry): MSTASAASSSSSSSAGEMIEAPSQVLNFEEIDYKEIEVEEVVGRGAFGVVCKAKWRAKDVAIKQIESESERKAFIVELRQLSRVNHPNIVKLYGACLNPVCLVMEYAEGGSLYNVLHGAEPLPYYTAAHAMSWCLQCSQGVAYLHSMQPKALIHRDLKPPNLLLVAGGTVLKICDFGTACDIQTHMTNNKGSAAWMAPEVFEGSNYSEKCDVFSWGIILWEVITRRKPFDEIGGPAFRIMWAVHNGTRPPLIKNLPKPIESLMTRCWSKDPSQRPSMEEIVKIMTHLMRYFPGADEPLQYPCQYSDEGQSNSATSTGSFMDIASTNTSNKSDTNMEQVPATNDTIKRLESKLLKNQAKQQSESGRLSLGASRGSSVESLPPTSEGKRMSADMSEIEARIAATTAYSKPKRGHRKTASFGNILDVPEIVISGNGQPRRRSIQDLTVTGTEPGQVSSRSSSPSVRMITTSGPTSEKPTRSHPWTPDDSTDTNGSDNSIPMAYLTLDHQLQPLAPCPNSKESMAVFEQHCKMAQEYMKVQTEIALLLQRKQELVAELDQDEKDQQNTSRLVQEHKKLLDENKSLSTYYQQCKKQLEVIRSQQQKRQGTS
# [3] = target: T1, Mitogen-activated protein kinase kinase kinase 7 (Homo sapiens); conditions: at 10 µM
# [4] = target: T2, Serine/threonine-protein kinase TAO1 (Homo sapiens) (UniProt Q7L7X3); conditions: at 1 µM
# T2 sequence (whole entry): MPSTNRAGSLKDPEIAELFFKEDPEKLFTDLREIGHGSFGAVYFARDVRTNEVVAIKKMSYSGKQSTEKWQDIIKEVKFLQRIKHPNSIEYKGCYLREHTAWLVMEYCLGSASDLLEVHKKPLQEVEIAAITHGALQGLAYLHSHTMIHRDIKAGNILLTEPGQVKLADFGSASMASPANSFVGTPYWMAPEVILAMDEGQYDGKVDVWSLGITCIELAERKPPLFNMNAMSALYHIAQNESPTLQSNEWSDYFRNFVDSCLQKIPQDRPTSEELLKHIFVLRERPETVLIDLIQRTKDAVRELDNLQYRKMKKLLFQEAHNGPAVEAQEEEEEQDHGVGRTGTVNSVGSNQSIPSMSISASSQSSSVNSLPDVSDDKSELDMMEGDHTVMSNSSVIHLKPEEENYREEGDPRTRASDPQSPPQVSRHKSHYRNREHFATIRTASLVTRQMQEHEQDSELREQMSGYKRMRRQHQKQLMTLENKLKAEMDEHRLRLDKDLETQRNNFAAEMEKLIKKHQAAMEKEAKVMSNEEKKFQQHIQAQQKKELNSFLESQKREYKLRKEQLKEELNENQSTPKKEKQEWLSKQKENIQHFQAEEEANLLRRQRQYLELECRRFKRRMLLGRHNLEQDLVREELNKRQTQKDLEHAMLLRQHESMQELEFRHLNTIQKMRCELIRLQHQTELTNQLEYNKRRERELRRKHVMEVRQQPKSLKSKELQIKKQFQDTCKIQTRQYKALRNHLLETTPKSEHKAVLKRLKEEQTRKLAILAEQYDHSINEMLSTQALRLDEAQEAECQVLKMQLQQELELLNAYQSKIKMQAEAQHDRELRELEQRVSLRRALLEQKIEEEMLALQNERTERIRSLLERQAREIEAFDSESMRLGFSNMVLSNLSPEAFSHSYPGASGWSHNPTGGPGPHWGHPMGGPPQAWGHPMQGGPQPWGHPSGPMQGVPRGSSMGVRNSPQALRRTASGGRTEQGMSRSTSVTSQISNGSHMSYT
# [5] = target: T2, Serine/threonine-protein kinase TAO1 (Homo sapiens); conditions: at 10 µM
# [6] = target: T3, Serine/threonine-protein kinase TAO2 (Homo sapiens) (UniProt Q9UL54); conditions: at 1 µM
# T3 sequence (whole entry): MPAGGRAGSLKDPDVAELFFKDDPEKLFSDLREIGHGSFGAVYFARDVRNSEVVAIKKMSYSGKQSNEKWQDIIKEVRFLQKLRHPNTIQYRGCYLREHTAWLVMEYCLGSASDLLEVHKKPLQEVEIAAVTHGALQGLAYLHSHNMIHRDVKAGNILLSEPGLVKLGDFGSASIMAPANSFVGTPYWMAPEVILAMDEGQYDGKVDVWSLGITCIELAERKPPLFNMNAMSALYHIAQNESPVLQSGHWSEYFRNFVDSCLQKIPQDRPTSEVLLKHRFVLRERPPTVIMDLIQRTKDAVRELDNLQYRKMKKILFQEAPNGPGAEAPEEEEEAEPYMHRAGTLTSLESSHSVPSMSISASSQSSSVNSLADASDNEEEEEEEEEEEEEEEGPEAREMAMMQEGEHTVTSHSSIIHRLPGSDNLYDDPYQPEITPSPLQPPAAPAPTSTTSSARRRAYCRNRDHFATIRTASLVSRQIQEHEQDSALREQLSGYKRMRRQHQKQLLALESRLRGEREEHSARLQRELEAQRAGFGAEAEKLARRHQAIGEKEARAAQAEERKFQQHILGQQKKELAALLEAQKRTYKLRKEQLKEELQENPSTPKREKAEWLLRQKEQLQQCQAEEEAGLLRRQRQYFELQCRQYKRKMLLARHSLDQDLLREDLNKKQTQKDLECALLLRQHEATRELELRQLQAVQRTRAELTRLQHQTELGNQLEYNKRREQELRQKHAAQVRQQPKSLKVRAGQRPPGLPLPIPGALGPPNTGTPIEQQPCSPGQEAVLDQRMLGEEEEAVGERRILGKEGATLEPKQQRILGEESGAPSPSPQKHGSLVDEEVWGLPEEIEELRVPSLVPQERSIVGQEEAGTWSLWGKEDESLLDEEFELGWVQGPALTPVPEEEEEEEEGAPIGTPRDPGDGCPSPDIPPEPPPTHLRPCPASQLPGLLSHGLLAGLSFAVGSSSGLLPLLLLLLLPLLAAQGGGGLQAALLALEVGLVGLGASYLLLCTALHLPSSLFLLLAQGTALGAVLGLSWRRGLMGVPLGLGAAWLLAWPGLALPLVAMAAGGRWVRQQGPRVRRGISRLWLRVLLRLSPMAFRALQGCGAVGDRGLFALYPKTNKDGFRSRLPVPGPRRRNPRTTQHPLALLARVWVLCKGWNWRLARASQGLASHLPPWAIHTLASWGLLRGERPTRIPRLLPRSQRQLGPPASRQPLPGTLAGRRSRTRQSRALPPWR
# [7] = target: T3, Serine/threonine-protein kinase TAO2 (Homo sapiens); conditions: at 10 µM
# [8] = target: T4, Serine/threonine-protein kinase TAO3 (Homo sapiens) (UniProt Q9H2K8); conditions: at 1 µM
# T4 sequence (whole entry): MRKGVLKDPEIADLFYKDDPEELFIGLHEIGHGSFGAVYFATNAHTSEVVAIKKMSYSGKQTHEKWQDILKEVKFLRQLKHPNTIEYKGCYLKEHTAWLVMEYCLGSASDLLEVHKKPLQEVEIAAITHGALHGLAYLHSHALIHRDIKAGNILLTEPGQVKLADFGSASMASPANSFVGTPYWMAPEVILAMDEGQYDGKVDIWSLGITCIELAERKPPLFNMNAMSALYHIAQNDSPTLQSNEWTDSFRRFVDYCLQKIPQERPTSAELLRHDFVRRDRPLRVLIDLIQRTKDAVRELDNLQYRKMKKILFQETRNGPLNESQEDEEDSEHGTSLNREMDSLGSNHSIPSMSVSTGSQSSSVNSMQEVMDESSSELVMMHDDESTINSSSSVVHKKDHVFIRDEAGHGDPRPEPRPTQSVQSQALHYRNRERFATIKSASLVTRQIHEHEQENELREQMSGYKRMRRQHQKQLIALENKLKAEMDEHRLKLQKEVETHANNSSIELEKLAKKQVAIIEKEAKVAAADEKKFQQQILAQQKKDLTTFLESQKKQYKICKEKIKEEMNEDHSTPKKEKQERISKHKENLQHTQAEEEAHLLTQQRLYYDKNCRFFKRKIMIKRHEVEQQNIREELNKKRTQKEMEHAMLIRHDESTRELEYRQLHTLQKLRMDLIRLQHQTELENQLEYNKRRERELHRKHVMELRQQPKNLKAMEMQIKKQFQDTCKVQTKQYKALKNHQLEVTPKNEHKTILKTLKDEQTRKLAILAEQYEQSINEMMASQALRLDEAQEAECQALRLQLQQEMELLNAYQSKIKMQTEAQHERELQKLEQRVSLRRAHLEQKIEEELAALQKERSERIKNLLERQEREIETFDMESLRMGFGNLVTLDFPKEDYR
# [9] = target: T4, Serine/threonine-protein kinase TAO3 (Homo sapiens); conditions: at 10 µM
# [10] = target: T5, Serine/threonine-protein kinase TBK1 (Homo sapiens) (UniProt Q9UHD2); conditions: at 1 µM
# T5 sequence (whole entry): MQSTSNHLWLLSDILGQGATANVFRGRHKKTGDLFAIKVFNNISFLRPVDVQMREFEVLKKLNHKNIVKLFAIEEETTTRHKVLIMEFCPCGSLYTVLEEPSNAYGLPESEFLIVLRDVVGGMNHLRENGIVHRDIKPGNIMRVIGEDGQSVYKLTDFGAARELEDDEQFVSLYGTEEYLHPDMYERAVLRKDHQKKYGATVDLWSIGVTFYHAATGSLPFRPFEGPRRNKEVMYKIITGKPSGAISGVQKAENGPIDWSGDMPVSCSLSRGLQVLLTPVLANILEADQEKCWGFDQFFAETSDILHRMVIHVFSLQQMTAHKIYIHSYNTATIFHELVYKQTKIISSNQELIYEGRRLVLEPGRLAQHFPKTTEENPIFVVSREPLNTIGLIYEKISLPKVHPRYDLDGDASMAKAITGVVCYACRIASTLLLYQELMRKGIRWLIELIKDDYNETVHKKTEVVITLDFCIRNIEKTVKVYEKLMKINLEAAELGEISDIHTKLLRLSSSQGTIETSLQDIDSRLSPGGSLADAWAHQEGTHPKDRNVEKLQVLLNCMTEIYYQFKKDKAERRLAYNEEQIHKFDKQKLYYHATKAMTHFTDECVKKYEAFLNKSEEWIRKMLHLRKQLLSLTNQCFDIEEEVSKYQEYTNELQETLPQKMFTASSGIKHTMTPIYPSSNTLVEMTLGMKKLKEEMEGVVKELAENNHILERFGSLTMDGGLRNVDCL
# [11] = target: T5, Serine/threonine-protein kinase TBK1 (Homo sapiens); conditions: at 10 µM
# [12] = target: T6, TGF-beta receptor type-1 (Homo sapiens) (UniProt P36897); conditions: at 1 µM
# T6 sequence (whole entry): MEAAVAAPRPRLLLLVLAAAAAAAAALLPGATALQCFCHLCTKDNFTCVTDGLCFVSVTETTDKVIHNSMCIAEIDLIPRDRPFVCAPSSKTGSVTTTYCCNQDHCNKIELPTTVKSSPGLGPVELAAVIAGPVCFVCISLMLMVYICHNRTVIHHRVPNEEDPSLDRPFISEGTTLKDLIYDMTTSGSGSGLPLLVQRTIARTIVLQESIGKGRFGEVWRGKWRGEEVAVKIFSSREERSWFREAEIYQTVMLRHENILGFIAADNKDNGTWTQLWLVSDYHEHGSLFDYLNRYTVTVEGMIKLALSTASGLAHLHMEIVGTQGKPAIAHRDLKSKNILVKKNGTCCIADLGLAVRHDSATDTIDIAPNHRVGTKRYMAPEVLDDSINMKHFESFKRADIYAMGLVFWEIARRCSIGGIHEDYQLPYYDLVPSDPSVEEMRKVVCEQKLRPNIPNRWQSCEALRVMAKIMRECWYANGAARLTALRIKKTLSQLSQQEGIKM
# [13] = target: T6, TGF-beta receptor type-1 (Homo sapiens); conditions: at 10 µM
# [14] = target: Insulin-like growth factor 1 receptor (Homo sapiens) (UniProt P08069); conditions: at 1 µM
# Sequence of Insulin-like growth factor 1 receptor (Homo sapiens) (P08069 31-736 limits assumed): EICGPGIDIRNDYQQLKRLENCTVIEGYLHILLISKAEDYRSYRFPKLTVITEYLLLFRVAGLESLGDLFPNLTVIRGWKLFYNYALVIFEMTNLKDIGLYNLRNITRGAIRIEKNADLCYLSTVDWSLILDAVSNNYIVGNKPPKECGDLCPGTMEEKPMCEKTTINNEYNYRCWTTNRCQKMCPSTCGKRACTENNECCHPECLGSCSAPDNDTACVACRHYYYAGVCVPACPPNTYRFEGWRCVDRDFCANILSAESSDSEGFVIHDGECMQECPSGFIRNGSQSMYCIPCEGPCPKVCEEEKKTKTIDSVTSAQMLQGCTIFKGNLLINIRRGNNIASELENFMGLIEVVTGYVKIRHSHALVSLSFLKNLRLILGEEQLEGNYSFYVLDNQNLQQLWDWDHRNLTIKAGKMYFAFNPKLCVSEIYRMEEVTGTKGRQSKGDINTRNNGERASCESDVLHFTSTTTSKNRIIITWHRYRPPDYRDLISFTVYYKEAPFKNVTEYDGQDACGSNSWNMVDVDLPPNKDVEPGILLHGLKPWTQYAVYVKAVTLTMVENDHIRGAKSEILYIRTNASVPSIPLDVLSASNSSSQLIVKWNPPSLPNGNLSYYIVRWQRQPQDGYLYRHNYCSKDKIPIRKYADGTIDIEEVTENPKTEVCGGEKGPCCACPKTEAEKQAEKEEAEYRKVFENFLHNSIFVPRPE
# Sequence of Insulin-like growth factor 1 receptor (Homo sapiens) (P08069 741-1367 limits assumed): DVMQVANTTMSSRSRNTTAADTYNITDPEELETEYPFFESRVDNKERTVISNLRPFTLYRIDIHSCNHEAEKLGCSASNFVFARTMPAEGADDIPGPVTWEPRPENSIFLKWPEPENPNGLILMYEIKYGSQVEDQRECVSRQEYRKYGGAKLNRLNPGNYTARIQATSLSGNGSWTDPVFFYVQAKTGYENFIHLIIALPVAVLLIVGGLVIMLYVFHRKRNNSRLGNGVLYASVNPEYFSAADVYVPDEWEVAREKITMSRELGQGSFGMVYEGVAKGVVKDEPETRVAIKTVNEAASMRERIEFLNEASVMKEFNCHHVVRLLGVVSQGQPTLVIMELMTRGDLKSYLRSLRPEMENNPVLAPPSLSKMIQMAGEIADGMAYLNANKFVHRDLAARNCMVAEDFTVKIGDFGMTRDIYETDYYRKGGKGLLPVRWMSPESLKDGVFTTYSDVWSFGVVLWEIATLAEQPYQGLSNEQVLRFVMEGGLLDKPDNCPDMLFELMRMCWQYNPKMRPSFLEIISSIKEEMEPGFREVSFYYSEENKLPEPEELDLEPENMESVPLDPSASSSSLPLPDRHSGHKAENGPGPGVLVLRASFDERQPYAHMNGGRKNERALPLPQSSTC
# [15] = target: T7, Inhibitor of nuclear factor kappa-B kinase subunit beta (Homo sapiens) (UniProt O14920); conditions: at 1 µM
# T7 sequence (whole entry): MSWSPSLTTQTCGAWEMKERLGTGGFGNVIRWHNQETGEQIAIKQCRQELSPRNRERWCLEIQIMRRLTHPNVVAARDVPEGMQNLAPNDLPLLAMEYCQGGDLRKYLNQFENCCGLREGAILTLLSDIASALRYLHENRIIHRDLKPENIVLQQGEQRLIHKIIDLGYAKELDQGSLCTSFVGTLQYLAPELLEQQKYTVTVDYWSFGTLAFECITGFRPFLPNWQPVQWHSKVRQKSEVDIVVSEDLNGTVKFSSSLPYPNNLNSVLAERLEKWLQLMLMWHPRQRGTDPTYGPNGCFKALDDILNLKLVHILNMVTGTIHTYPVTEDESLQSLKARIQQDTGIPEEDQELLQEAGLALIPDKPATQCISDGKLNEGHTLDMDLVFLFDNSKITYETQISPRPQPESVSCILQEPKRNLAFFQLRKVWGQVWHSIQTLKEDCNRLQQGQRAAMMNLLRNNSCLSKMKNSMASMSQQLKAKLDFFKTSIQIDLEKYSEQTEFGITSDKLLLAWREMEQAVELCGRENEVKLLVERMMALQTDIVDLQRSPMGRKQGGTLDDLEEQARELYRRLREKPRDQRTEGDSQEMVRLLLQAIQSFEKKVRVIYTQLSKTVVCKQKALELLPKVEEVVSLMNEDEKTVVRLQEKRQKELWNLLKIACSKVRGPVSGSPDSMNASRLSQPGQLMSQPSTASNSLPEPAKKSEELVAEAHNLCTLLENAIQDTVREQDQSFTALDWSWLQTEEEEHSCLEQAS
# [16] = target: T7, Inhibitor of nuclear factor kappa-B kinase subunit beta (Homo sapiens); conditions: at 10 µM
# [17] = target: Insulin receptor (Homo sapiens) (UniProt P06213); conditions: at 1 µM
# Sequence of Insulin receptor (Homo sapiens) (P06213 28-758 limits assumed): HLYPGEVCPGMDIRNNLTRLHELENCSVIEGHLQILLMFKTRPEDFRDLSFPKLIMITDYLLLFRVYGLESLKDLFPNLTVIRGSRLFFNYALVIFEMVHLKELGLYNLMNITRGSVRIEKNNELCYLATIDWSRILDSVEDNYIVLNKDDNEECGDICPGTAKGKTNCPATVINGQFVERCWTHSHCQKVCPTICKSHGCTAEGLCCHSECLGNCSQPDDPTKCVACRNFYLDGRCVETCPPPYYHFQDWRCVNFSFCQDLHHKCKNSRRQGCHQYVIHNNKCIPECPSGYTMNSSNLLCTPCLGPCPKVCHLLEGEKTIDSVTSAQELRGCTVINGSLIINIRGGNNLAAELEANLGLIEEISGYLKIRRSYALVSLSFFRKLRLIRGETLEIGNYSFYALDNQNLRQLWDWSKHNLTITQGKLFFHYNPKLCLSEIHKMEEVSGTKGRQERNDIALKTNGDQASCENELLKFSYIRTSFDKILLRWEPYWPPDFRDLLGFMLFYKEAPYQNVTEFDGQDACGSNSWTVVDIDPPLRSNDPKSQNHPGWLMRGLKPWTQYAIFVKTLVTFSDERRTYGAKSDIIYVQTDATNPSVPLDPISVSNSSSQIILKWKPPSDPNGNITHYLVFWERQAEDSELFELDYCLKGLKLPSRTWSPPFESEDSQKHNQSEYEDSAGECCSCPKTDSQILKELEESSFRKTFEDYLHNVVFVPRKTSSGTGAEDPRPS
# Sequence of Insulin receptor (Homo sapiens) (P06213 763-1382 limits assumed): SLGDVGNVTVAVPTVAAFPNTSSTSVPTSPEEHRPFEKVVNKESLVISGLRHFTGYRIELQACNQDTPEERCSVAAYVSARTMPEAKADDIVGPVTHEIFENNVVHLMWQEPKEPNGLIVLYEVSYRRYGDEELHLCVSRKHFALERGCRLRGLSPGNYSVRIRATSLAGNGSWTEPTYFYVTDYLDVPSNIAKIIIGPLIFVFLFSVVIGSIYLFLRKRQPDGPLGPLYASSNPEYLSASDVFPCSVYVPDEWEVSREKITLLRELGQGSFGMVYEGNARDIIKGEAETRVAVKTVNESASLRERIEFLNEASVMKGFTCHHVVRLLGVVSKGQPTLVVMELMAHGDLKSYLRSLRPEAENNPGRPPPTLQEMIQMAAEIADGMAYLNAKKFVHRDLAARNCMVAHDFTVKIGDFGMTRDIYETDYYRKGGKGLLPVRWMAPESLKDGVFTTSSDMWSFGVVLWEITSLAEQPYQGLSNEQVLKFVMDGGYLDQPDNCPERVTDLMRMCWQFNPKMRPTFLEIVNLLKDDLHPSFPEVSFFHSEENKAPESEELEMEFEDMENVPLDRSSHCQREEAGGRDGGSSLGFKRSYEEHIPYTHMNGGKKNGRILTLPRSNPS
smiles,measurement,setting,value
CN(C)S(=O)(=O)c1ccc2c(c1)/C(=C/c1cc3c([nH]1)CCCC3)C(=O)N2,residual activity,[1],96%
same,residual activity,[2],100%
same,residual activity,[3],92%
same,residual activity,[4],37%
same,residual activity,[5],56%
same,residual activity,[6],93%
same,residual activity,[7],87%
same,residual activity,[8],89%
same,residual activity,[9],73%
same,residual activity,[10],74%
same,residual activity,[11],60%
same,residual activity,[12],88%
same,residual activity,[13],91%
same,residual activity,[14],93%
same,residual activity,[15],100%
same,residual activity,[16],63%
same,residual activity,[17],93%
